# Measured values reported in PMC7862700, “An all-to-all approach to the identification of sequence-specific readers for epigenetic DNA modifications on cytosine”.
# What was measured:
# Experiment in all cases: DAPPL (digital affinity profiling via proximity ligation, sequencing); 10 mM Tris-HCl pH 7.5, 50 mM NaCl, 1 mM DTT, 4% glycerol, room temperature, 30 min; GST-TFs on glutathione beads, 16-mer random dsDNA library, 0.1% formaldehyde crosslink after washing; high values mean tight binding
# Settings in all cases: protein: recombinant; tags: N-terminal GST; dsDNA, one strand shown
# FLI1 = biological target: T1, FLI1 (Homo sapiens, UniProt Q01543 1-452)
# T1 sequence: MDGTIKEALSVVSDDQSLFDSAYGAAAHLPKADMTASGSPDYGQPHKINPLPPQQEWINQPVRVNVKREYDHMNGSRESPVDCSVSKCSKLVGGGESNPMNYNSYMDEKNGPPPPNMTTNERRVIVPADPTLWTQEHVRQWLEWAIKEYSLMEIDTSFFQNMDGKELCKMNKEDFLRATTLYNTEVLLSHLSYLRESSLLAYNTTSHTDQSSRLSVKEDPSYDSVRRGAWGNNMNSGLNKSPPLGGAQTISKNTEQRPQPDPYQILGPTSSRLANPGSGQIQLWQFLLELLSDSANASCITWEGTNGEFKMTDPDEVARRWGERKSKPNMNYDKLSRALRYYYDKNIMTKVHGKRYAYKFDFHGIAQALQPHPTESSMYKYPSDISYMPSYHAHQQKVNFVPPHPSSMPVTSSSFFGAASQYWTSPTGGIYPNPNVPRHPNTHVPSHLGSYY
# In short: (§1)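 Pools were built from human transcription factors expressed in yeast as GST fusions, captured on glutathione beads and DNA-barcoded, along with a tag-only sample. Incubation with 200 nmole of a 16-mer random double-stranded DNA library lasted 30 min at room temperature in Tris/NaCl/DTT/glycerol buffer, and was followed by washing, 0.1% formaldehyde crosslinking, proximity ligation, PCR amplification and Illumina NextSeq500 sequencing. Binding signal is the quotient of each hexamer's read frequency for a factor and its frequency for the tag-only sample.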
# ELK1 = biological target: T2, ELK1 (Homo sapiens, UniProt P19419 1-428)
# T2 sequence: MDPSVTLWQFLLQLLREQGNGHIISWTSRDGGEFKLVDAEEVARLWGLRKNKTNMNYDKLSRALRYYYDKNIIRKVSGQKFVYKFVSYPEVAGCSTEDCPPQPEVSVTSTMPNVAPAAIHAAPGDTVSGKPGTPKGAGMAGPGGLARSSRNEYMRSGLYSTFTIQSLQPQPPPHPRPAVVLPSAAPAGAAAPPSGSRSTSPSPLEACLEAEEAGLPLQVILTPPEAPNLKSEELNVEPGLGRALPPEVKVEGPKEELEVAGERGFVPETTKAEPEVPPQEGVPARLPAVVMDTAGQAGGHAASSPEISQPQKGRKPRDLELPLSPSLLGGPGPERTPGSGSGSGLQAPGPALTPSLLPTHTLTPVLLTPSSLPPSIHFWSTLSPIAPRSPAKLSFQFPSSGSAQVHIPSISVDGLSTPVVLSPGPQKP
# In short: as §1
# GABPA = biological target: T3, GABPA (Homo sapiens, UniProt Q06546 1-454)
# T3 sequence: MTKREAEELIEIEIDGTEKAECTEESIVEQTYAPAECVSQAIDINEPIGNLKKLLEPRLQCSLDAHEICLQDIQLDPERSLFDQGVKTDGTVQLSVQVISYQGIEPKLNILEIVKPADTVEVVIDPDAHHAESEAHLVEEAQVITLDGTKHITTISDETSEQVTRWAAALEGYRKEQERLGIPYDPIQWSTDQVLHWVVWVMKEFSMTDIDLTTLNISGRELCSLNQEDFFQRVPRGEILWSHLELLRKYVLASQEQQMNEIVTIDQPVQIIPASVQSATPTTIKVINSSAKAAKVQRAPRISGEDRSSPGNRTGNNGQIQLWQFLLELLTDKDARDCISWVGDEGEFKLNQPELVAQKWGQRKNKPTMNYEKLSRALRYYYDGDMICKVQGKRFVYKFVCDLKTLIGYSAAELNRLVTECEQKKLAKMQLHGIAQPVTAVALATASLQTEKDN
# In short: as §1
# ERG = biological target: T4, ERG (Homo sapiens, UniProt P11308 1-479)
# T4 sequence: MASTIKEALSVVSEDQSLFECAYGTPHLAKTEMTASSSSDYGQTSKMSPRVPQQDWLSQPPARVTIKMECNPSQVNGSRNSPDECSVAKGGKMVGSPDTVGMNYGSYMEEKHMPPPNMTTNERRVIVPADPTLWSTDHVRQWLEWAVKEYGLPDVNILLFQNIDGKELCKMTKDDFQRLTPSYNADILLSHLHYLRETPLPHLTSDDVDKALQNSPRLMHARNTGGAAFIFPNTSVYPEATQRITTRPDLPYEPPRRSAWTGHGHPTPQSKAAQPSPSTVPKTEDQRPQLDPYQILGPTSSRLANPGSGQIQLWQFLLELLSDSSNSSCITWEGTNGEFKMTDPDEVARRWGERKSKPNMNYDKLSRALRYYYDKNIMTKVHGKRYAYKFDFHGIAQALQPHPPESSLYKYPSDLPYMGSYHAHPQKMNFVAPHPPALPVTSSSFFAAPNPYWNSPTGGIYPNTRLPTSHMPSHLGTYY
# In short: as §1
# ELF1 = ELF1 (Homo sapiens, UniProt P32519 1-619)
# Chain of ELF1 (P32519 whole entry): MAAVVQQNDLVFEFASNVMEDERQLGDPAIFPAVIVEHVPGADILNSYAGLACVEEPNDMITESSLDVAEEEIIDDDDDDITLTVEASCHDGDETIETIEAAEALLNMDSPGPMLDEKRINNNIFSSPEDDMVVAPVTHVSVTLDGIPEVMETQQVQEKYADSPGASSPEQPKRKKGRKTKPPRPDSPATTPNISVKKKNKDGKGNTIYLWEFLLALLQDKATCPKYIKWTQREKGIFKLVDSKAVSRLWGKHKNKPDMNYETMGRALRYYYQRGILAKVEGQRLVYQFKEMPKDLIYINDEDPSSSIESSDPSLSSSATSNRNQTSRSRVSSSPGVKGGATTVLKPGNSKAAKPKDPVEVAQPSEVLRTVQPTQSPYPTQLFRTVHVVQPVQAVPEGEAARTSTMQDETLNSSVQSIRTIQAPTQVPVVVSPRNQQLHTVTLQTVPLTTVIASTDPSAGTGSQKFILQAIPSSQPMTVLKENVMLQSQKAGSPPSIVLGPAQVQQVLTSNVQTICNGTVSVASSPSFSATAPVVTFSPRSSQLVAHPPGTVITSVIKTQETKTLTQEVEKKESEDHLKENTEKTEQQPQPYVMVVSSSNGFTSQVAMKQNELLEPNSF
# In short: as §1
# EHF = biological target: T5, EHF (Homo sapiens, UniProt Q9NZC4 1-300)
# T5 sequence: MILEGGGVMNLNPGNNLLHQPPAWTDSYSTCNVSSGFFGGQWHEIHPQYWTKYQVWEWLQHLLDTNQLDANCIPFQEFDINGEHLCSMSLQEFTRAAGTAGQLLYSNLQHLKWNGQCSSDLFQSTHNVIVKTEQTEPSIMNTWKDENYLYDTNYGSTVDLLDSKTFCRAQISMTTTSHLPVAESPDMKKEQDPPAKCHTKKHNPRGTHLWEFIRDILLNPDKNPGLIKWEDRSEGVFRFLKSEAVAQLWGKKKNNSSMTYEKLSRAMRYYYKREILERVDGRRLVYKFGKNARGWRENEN
# In short: as §1
# SPI1 = SPI1 (Homo sapiens, UniProt P17947 1-270)
# In short: as §1
# SPIB = SPIB (Homo sapiens, UniProt Q01892 1-262)
# Chain of SPIB (Q01892 whole entry): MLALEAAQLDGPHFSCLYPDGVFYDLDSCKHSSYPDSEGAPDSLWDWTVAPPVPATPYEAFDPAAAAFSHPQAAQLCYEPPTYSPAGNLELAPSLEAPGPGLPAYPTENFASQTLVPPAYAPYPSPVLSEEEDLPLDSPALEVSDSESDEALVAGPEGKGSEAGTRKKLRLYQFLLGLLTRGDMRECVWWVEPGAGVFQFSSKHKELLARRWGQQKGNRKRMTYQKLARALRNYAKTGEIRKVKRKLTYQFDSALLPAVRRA
# In short: as §1
# ELK3 = biological target: T6, ELK3 (Homo sapiens, UniProt P41970 1-407)
# T6 sequence: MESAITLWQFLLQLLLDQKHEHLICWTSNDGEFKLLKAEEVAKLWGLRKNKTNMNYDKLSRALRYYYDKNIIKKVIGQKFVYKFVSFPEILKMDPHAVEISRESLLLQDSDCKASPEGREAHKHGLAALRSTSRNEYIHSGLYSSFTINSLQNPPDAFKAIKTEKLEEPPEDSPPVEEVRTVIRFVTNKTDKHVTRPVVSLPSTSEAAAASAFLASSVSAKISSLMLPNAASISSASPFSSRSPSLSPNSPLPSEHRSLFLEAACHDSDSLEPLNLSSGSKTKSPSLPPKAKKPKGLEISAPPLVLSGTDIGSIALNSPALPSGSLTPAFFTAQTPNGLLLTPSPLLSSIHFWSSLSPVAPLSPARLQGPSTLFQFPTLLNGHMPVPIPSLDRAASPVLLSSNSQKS
# In short: as §1
sequence,measurement,setting,value
GCTTTG,binding signal,FLI1,"1.24 fold enrichment (6-mer frequency, TF over GST control)"
same,binding signal,ELK1,"1.1 fold enrichment (6-mer frequency, TF over GST control)"
same,binding signal,GABPA,"1.11 fold enrichment (6-mer frequency, TF over GST control)"
same,binding signal,ERG,"1.15 fold enrichment (6-mer frequency, TF over GST control)"
same,binding signal,ELF1,"1.14 fold enrichment (6-mer frequency, TF over GST control)"
same,binding signal,EHF,"1.15 fold enrichment (6-mer frequency, TF over GST control)"
same,binding signal,SPI1,"1.07 fold enrichment (6-mer frequency, TF over GST control)"
same,binding signal,SPIB,"1.14 fold enrichment (6-mer frequency, TF over GST control)"
same,binding signal,ELK3,"1.12 fold enrichment (6-mer frequency, TF over GST control)"
